The values that follow come from PubChem BioAssay (Tox21).

Assay [1] in a line: qHTS assay to identify small molecule antagonists of the glucocorticoid receptor (GR) signaling pathway - cell viability counter screen (AID 720693). Also: nearly all actives have a fitted effect of over 55% in size.
The nature of assay [2]: qHTS assay for identifying genotoxic compounds that show differential cytotoxicity against isogenic chicken DT40 cell lines with known DNA damage response pathways - Rad54/Ku70 mutant cell line (AID 743015). Also: nearly all actives have a fitted effect of over 60% in size. Also: potency is read from the fitted curve at half-maximal effect.
The nature of assay [3]: qHTS assay to identify small molecule antagonists of the androgen receptor (AR) signaling pathway - cell viability counter screen (AID 743033; also: nearly all actives have a fitted effect of over 45% in size; also: potency is read from the fitted curve at half-maximal effect). (Quantitative high-throughput screening tests each substance at several concentrations.)
Assay [4] concerns the target Androgen receptor (Homo sapiens) (UniProt P10275). Nature of the assay: qHTS assay to identify small molecule agonists of the androgen receptor (AR) signaling pathway using the MDA cell line (AID 743040; also: nearly all actives have a fitted effect of over 20% in size). In short, it runs like this: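 Agonist activity is measured as luciferase luminescence in human MDA-kb2 cells whose MMTV reporter responds to both AR and GR. Compounds in DMSO incubate 16 h at 37C, 0% CO2, and ONE-Glo is read after 30 min.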

A short description of assay [5]: qHTS assay to identify small molecule antagonists of the androgen receptor (AR) signaling pathway using the MDA cell line - cell viability counter screen (AID 743041; also: nearly all actives have a fitted effect of over 45% in size; also: potency is read from the fitted curve at half-maximal effect). In short, it runs like this:
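qHTS viability read-out; MDA-kb2 AR-luc; R1881-stimulated; 16 h exposure at 37C, 0% CO2; CellTiter-Fluor, 30 min; fluorescence intensity.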

The target of assay [6] is Androgen receptor (Homo sapiens) (UniProt P10275). In words: qHTS assay to identify small molecule antagonists of the androgen receptor (AR) signaling pathway using the MDA cell line (AID 743042; also: nearly all actives have a fitted effect of over 55% in size; also: potency is read from the fitted curve at half-maximal effect). In a few lines: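 MDA-kb2 cells (human breast carcinoma, stably carrying an MMTV-luciferase reporter responsive to AR and GR) were plated at 3,000 cells/well and preincubated 5 hr at 37C, then given compound plus R1881 agonist for 16 h. ONE-Glo luminescence was read.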

A short description of assay [7]: qHTS assay for identifying genotoxic compounds that show differential cytotoxicity against isogenic chicken DT40 cell lines with known DNA damage response pathways - Rev3 mutant cell line (AID 743014). Also: nearly all actives have a fitted effect of over 55% in size. Also: potency is read from the fitted curve at half-maximal effect.
Assay [8] is described as follows: qHTS assay for identifying genotoxic compounds that show differential cytotoxicity against isogenic chicken DT40 cell lines with known DNA damage response pathways - wild type cell line (AID 743012). Also: nearly all actives have a fitted effect of over 60% in size. Also: potency is read from the fitted curve at half-maximal effect. In a few lines:
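Cytotoxicity in repair-proficient parental chicken DT40 cells serves as the comparator for Rad54/Ku70- and Rev3-deficient lines. Cells were exposed to compounds for 40 h at 37 C/5% CO2, and ATP-based luminescence (CellTiter-Glo) measured viability.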

Assay [9] deals with Androgen receptor (Homo sapiens) (UniProt P10275). In words: qHTS assay to identify small molecule antagonists of the androgen receptor (AR) signaling pathway (AID 743035; active = well fitted inhibition curve with a large enough effect in the signal ratio in the repeat runs, not every such curve was filed as active; the % refers to the signal ratio; also: potency is read from the fitted curve at half-maximal effect). In a few lines:
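Steps: seed AR-UAS-bla GripTite HEK293 cells, incubate 4 h at 37C; pin in test compound, then add agonist R1881; incubate 16 h at 37C; add LiveBLAzer B/G FRET substrate, 2 h at room temperature; read fluorescence.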

Records with an inconclusive call do not appear. Activity calls are given as the source filed them. Unless noted, calls follow the shape of the dose curve; as a rule, active = well fitted curve in the direction sought with a large enough effect in the repeat runs; inconclusive = weak or mixed curves; inactive = no such curve, though single readings can be large; an effect the other way counts as inactive or inconclusive.

Sequence of Androgen receptor (Homo sapiens) (P10275 whole entry, looked up): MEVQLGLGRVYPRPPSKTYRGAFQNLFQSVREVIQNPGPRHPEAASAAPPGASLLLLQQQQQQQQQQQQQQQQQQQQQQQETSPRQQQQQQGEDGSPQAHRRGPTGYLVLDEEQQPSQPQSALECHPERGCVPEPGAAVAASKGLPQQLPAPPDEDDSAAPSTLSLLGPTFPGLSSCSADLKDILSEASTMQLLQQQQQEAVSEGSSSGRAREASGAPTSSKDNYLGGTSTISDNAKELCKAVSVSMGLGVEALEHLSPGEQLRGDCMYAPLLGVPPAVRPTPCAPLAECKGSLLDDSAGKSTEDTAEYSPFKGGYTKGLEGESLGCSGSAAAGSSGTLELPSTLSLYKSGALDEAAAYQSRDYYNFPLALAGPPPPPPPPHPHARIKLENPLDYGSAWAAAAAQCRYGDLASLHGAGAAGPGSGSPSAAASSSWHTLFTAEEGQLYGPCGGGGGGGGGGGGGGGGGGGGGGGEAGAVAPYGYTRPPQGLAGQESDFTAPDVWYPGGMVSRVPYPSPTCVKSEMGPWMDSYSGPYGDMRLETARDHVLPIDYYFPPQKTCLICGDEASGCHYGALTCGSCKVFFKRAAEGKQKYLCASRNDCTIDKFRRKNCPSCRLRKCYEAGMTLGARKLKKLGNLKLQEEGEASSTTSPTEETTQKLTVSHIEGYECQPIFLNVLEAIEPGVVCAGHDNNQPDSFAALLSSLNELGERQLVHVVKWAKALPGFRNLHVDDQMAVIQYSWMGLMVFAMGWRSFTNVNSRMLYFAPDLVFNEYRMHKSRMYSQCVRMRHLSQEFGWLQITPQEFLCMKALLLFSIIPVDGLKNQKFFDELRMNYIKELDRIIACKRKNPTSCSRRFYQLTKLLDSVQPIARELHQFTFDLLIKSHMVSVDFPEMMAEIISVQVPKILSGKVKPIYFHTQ

With `COc1cc(OC)c2ccc(=O)oc2c1`, the Potency entry in assay [1], in assay [3], in [4], in assay [5] and in assay [6] was “inactive” throughout. For the same molecule, the Potency in assay [2] is 68.6 µM (active).

On to `CS(=O)(=O)c1ccc([C@@H](C[C@H]2CCC(=O)C2)C(=O)Nc2cnccn2)cc1Cl`, for which the Potency entry in assay [1], in assay [3] and in assay [5] was “inactive” throughout.

Turning to `Cc1ccccc1S(N)(=O)=O`, the Potency entry in assay [1], in [7], in [2], in assay [3] and in assay [5] was “inactive” each time.

As for `Cc1c(C2(c3cc(Br)c(O)c(Br)c3C)OS(=O)(=O)c3ccccc32)cc(Br)c(O)c1Br`, the Potency is 18.8 µM (active) in [8]; 18.8 µM (active) in [7]; 18.8 µM (active) in [2]; 16.9 µM (active) in [3]; 23.6 µM (active) in assay [5].

For the molecule `CC(C)C(O)C(C)(C)CO` (stereo not given), the Potency result in assay [8], in assay [7], in [2], in assay [3] and in assay [5] was “inactive” in each case.

On to `O=C(CCS)OCC(COC(=O)CCS)(COC(=O)CCS)COC(=O)CCS`, for which the Potency entry in assay [1], in assay [7], in assay [2], in assay [3] and in [5] was “inactive” each time.

Regarding `Nc1nc2ccc(OC(F)(F)F)cc2s1`, the Potency result in [1] and in [5] was “inactive” in each case.

As to `COc1cc(S(=O)(=O)Nc2ccccc2)c(OC)cc1N`, the Potency entry in assay [1], in assay [2], in assay [3] and in assay [5] was “inactive” each time.

Regarding `O[C@@H](CNC[C@H](O)[C@H]1CCc2cc(F)ccc2O1)[C@@H]1CCc2cc(F)ccc2O1`, the values for the Potency in assay [8], in assay [7] and in [2] were 6.68 µM (active), 13.3 µM (active) and 11.9 µM (active), respectively.

With `Nc1c(Cl)cc(Cl)cc1[N+](=O)[O-]`, the Potency result in [1], in [3], in assay [9], in [4], in [5] and in assay [6] was “inactive” throughout.

In the case of `Oc1ccc2c(c1)Cc1ccccc1-2`, the Potency result in assay [1] and in assay [5] was “inactive” in each case.

Turning to `CO[C@@H]1[C@@H](OC)[C@H](C)[C@@](O)(CC(=O)O)O[C@H]1[C@H](C)[C@H]1O[C@@]2(CC[C@@](C)([C@H]3CC[C@@](C)([C@@H]4O[C@@H]([C@H]5O[C@](C)(O)[C@H](C)C[C@@H]5C)C[C@@H]4OC4C[C@H](OC)[C@@H](OC)[C@H](C)O4)O3)O2)C[C@H](O)[C@H]1C` (stereo not given in full), the Potency in assay [8] was 0.168 µM (active); in assay [7] it was 0.15 µM (active); in [2], 0.211 µM (active); in assay [5] it was 1.06 µM (active).

With `Cc1ccc2c(c1[N+](=O)[O-])C(=O)c1ccccc1C2=O`, the Potency result in assay [1], in assay [3] and in assay [5] was “inactive” in each case. In addition, the Potency in assay [2] was 30 µM (active).

`CNC1CCCN(c2c(F)cc3c(=O)c(C(=O)O)cn(C4CC4)c3c2OC)C1` (stereo not given): the Potency entry in assay [1], in assay [7], in [2], in assay [3] and in [5] was “inactive” each time.

Turning to `CCCCCCCCCCCSCC(=O)O`, the Potency result in assay [8], in assay [7], in assay [2], in assay [3] and in assay [5] was “inactive” throughout.

As to `CC(=O)OC(C)C[N+](C)(C)C` (stereo not given), the Potency result in assay [1], in assay [7], in assay [2], in assay [3] and in [5] was “inactive” each time.

In the case of `O=C1c2ccccc2C(=O)c2c(O)ccc(O)c21`, the Potency entry in [7], in assay [3] and in [5] was “inactive” in each case. The Potency in assay [2] is 7.7 µM (active).

In the case of `COC(=O)C1=C(C)NC(C)=C(C(=O)OC(C)(C)CN(C)CCC(c2ccccc2)c2ccccc2)C1c1cccc([N+](=O)[O-])c1` (stereo not given), the Potency in assay [8] is 5.96 µM (active); in assay [7], 6.68 µM (active); in assay [2], 9.44 µM (active); in assay [9], 23.9 µM (active); in [6], 29.8 µM (active). Further, the Potency result in assay [3], in assay [4] and in assay [5] was “inactive” throughout.

Take `CCN(CC)CCOC(=O)C(c1ccccc1)c1ccccc1`: the Potency result in assay [1], in assay [3] and in assay [5] was “inactive” in each case.

In the case of `C=C(C)c1ccccc1`, the Potency entry in assay [8], in [7], in assay [2], in assay [3] and in [5] was “inactive” throughout.

As to `c1ccc(CNc2ncnc3c2ncn3C2CCCCO2)cc1` (stereo not given), the Potency entry in assay [1], in assay [3] and in [5] was “inactive” each time. Moreover, the Potency in [2] was 61.1 µM (active).

`Nc1ccc(N=Nc2ccc(N)cc2)cc1`: the Potency result in assay [1], in assay [7] and in [3] was “inactive” in each case.

With `CCN(Cc1cccc(S(=O)(=O)O)c1)c1ccc(C(=C2C=CC(=[N+](CC)Cc3cccc(S(=O)(=O)O)c3)C=C2)c2ccccc2S(=O)(=O)[O-])cc1`, the Potency in assay [8] is 15.4 µM (active); in assay [7], 17.3 µM (active); in [2] it was 15.4 µM (active); in [5], 38.7 µM (active).

With `CC(=O)Oc1cccc(O)c1`, the Potency entry in [8], in [7], in assay [2], in assay [3] and in assay [5] was “inactive” in each case.

Turning to `CC(C)(O)c1coc(S(=O)(=O)NC(=O)Nc2c3c(cc4c2CCC4)CCC3)c1`, the Potency entry in [1], in [3] and in assay [5] was “inactive” each time.

In the case of `CCCCCCCC/C=C\CCCCCCCC(=O)OCCO`, the Potency in assay [7] is 81 µM (active); in assay [2] it was 72.2 µM (active). Besides, the Potency result in assay [3] and in [5] was “inactive” throughout.

As for `[Cl][Nd]([Cl])[Cl]`, the Potency entry in assay [1], in assay [7], in [2], in assay [3] and in [5] was “inactive” throughout.

As for `O=C(/C=C/c1ccc([N+](=O)[O-])cc1)c1ccccc1`, the Potency result in [1], in [7], in [2], in assay [3] and in [5] was “inactive” throughout.

Turning to `O=C(O)c1cccc(C[C@@H]2COc3ccc(OCc4nc5cc(F)ccc5s4)cc3[C@@H]2O)c1`, the Potency result in assay [1], in assay [3] and in assay [5] was “inactive” in each case. Further, the Potency in [7] was 68.7 µM (active).

`COC(=O)c1sccc1S(N)(=O)=O`: the Potency result in [1], in [2], in [3] and in assay [5] was “inactive” each time.
